# Screening data as filed in PubChem.
# Rows were chosen to be rich in hits. Some 7.2% of all compounds tested hit in one or more screens of this group.
# Efflux pump mplx – inhibitors of Candida efflux pumps in yeast, primary screen, S. cerevisiae, Nile Red, multiplex; S. cerevisiae Candida pump triplex; inhibition, % at 10 µM; hit rate 0.44% among 330,000; AID 485275, 2010;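 active = plate passing quality check with inhibition over a set limit, or well fluorescence over plate mean plus 4 SD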;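 also: Nile Red retained in pooled yeast measured as flow cytometry median fluorescence; 0% = buffer negative control and 100% = Enniatin B positive control; higher means more Nile Red kept so more efflux inhibition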
# A1 inh – caspase 3/7 activation in MEF A1-2A-BIM cells, primary screen, A1 inhibitor project, cell-based, luminescence, HTS; Caspase-Glo 3/7 luminescence, 3 h; percent of clofoctol response, vehicle zero; caspase activation, % (concentration not given with the values); hit rate 0.066% among 330,000; AID 2462, 2010;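 active = over half of replicate activation scores above 10%, or exactly half above 10 with the replicate mean above 10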
# AHR act – AHR activators, primary screen, cell-based, luminescence, luciferase reporter, human. Aryl hydrocarbon receptor (Homo sapiens), P35869. hit rate 2.5% among 320,000. AHR-responsive luciferase reporter cells. activation, % at 5 µM. AID 2796, 2010; in the data active = activation above about 47%;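 also: 0% = vehicle wells and 100% = reference agonist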
# ALR H2O2 inh – inhibitors of human ALR sulfhydryl oxidase, primary screen, biochemical, H2O2 detection, HRP-luminol luminescence, single point | FAD-linked sulfhydryl oxidase ALR (Homo sapiens), P55789 | inhibition, % (test concentration not listed) | AID 485317, 2010 | purified ALR, DTT oxidation | hit rate 3.8% among 290,000;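 active = mean replicate inhibition above about 79%, with every replicate also reaching it, limit read from the data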
# VLA-4 inh – inhibition in human VLA-4 binding assay, primary screen, VLA-4 allosteric modulator project, MLPCN library, flow cytometry, VLA-4 expressing cells; AID 2557, 2010; Integrin alpha-4 (Homo sapiens), P13612; hit rate 0.2% among 330,000; inhibition, % (about 7 µM as worked out from the volumes in the protocol); ligand binding flow cytometry; in the data active = inhibition above about 50%
# SUMO Mot1 rescue – yeast Mot1-301 growth rescue at high temperature, primary screen, SUMOylation pathway inhibitor project, S. cerevisiae, ATP luminescence, 38.5C. AID 2716, 2010. hit rate 1% among 320,000. growth rescue, % at 18.8 µM. S. cerevisiae Mot1-301 growth rescue; percent above DMSO median, 100 means doubled;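 active = every valid replicate shows activation above 250% relative to neutral control wells; inactive = the rest, any valid replicate at or below 250%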;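 also: OY570 slx delta 5 strain wells were the positive control but not used for scaling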
# AHR act cf – AHR activators, confirmation, cell-based, luminescence, luciferase reporter, human; activation, % at 9 µM; shares compounds with AHR act; AID 2845, 2010; hit rate 87% among 2,300; human cells, AHR-responsive luciferase reporter; in the data active = activation above about 49%;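 also: HepG2 hepatoma cells carrying a DRE-driven firefly luciferase reporter; 0% = vehicle wells and 100% = reference agonist wells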
# PXR act counter – human PXR activators, counter-screen for AHR activator project, cell-based, luciferase luminescence; cell-based PXR reporter; AID 434939, 2010; shares compounds with AHR act; hit rate 88% among 2,300; activation, % at 11.6 µM; in the data active = activation above about 11%;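 also: human hepatoma DPX-2 cells expressing full-length human PXR; 0% = DMSO and 100% = reference agonist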
# Target sequence (O75469 whole entry, looked up): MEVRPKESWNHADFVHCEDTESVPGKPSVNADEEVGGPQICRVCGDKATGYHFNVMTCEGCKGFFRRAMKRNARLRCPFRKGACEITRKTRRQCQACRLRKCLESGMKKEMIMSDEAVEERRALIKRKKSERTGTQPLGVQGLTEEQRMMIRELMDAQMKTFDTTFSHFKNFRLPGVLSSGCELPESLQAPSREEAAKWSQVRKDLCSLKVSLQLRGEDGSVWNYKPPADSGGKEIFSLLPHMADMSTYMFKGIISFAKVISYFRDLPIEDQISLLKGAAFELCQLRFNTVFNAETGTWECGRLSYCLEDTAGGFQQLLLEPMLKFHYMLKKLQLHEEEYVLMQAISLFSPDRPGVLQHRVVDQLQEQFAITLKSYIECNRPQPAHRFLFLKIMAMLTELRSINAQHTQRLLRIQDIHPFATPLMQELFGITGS
# * marks the source's active call; other numbers are inactive results; i = inactive; ? = inconclusive; / = no result shown.
SMILES,Efflux pump mplx,A1 inh,AHR act,ALR H2O2 inh,VLA-4 inh,SUMO Mot1 rescue,AHR act cf,PXR act counter
Cc1ccc(S(=O)(=O)N2[C@@H](c3ccccc3F)C(C(=O)O)=CC[C@H]2c2cccc(Cl)c2)cc1,0,2,1,3,-12,-21,/,/
COc1ccc2cc(CCNC(=O)c3c(-c4ccccc4Cl)noc3C)c(=O)[nH]c2c1,0,-1,4,-2,-13,21,/,/
C/C(=N\Nc1ccc([N+](=O)[O-])cc1[N+](=O)[O-])c1ccc(-n2nncc2C(C)(C)C)cc1,0,-1,120*,-7,14,22,78*,38*
COc1cc(C(=O)Nc2ccc(S(=O)(=O)N(C)c3ccccc3)cc2)cc(OC)c1OC,0,1,18,-6,-11,-12,/,/
CCN=C(Nc1ccc(Cl)cc1)c1cccnc1,0,1,104*,-25,-2,/,81*,35*
CCOC(CNC(=O)c1cccn2c(=O)c3cc(Cl)ccc3nc12)OCC,0,0,83*,-12,-3,66,134*,14*
C[C@H](NC(=O)[C@@H]1CSC2c3ccccc3C(=O)N21)C(=O)NCCc1ccc(F)cc1 (some centres undefined),0,1,96*,-1,14,9,104*,55*
O=C(O)C1CCCCC1C(=O)NC1C2CC3CC(C2)CC1C3 (centres undefined),0,?,5,5,5,-3,/,/
COc1ccc2[nH]c(C(=O)O)c(NS(=O)(=O)c3ccc(OC)c(OC)c3)c2c1,0,1,20,/,i,4,/,/
COC(=O)N/N=C/c1c(C)cc(C)cc1C,0,0,31,2,11,-3,/,/
O=C(Cn1cncn1)N/N=C/c1ccncc1,0,1,-1,/,15,215,/,/
O=C1CCN(Cc2ccccc2)C=C1c1ccc2ccccc2c1,0,1,83*,-8,0,-1,108*,40*
COc1ccc(OCC(=O)N(Cc2ccco2)C2CCS(=O)(=O)C2)cc1 (centres undefined),0,1,-2,-18,-2,105,/,/
CCc1noc(C)c1C(=O)NNC(=O)COc1ccccc1C,0,0,-1,/,8,3,/,/
CSc1ccc(/C=C2\CCn3c2nc2cc(C(=O)O)ccc2c3=O)cc1,-3,2,7,/,3,-15,/,/
Cc1sc2nc(CSc3ccc([N+](=O)[O-])c(C(F)(F)F)c3)[nH]c(=O)c2c1C,0,1,83*,/,12,-10,76*,32*
CC(=O)c1ccc(NC(=O)c2cc(Cl)nc3ccccc23)cc1,0,0,96*,-11,1,8,82*,/
Cn1c(N=Nc2ccccc2)nc2ccccc21,0,0,138*,/,11,-44,98*,10
CN(C)c1ccc(NC2=C(Cl)C(=O)c3ccccc3C2=O)cc1,0,-1,135*,73,19,-27,76*,13*
O=C(CO/N=C/c1ccc(OC(F)F)cc1)NC1CCCCCC1,0,0,4,-7,-3,-13,/,/
COc1ccc(CCNc2ccc(C(CC(N)=O)NC(=O)c3cc(OC)ccc3OC)cc2[N+](=O)[O-])cc1 (centres undefined),0,0,7,-1,30,434,/,/
CC(=O)Nc1sc2c(c1CN1CCN(c3ccccn3)CC1)CCCC2,0,0,5,8,1,-2,/,/
COc1ccc2c(c1)O[C@H](c1ccc3c(c1)OCO3)[C@@H](O)C2=O,0,1,87*,16,7,1,95*,26*
CC12CCC(C(=O)Nc3ccccc3)(C(Br)C1=O)C2(C)C (centres undefined),0,0,-1,-1,2,4,/,/
O=C(Nc1nc(-c2cccs2)cs1)c1ccc(Cl)cc1,0,0,129*,26,-11,/,123*,36*
SMILES,Efflux pump mplx,A1 inh,AHR act,ALR H2O2 inh,VLA-4 inh,SUMO Mot1 rescue,AHR act cf,PXR act counter
Cc1cccc2c1-c1sc(C(=O)Nc3nccs3)cc1CO2,0,-5,149*,3,-5,-2,110*,22*
CCOc1ccc(NC(=O)CN(C)C(=O)c2cccnc2Sc2ccccc2Cl)cc1OCC,0,-1,6,-35,-5,-6,/,/
COc1ccc(C(=O)N2CCc3ccccc32)cc1,0,0,5,/,4,16,/,/
C=CCn1c(NC(=O)c2ccccc2)nc2ccccc21,0,-1,87*,-6,9,322,126*,33*
O=c1[nH]c2ccccc2nc1-c1ccccc1,0,-1,101*,/,4,12,84*,11*
Cc1ccc(NC(=S)Nc2cccc3ccccc23)cc1F,0,0,84*,-29,10,-8,75*,112*
COc1ccccc1NC(=O)CN(Cc1ccco1)C(=O)c1ccc(Cl)nc1,0,1,85*,-2,16,0,109*,62*
Nc1ccc(-c2nc3c(ccc4ccccc43)[nH]2)cc1,0,-2,83*,99*,-19,5,60*,10
CCOc1ccc(CCNC(=O)c2ccc3nc(N4CCOCC4)sc3c2)cc1OCC,0,-1,7,-3,17,-4,/,/
COc1ccc2nc(C)cc(N/N=C/c3ccc(F)cc3)c2c1,0,2,80*,-2,20,-24,69*,/
COc1ccc(CCNC(=O)CNS(=O)(=O)c2ccc(Br)cc2)cc1,0,0,-1,-7,5,109,/,/
NS(=O)(=O)c1ccc(NC(=O)c2ccccc2Cl)cc1,0,1,0,-2,-6,4,/,/
COC(=O)C(NC(=O)CCc1c(C)nc2c(c(C)nn2-c2ccccc2)c1C)C(C)C (centres undefined),0,0,/,-4,-3,-30,/,/
COc1cccc(Nc2nc(-c3sc(C)nc3C)cs2)c1,0,0,23,7,21,-22,/,/
CC(=O)c1ccc(NC(=S)Nc2cccc3ccccc23)cc1,0,0,99*,-34,6,-20,24,86*
Cc1csc(SCC(=O)Nc2ccc(Cl)cn2)n1,0,0,98*,92*,-1,182,98*,/
CN1CCN(c2nc(-c3ccc(Br)cc3)nnc2-c2ccccc2)CC1,0,-3,132*,35,7,-23,90*,49*
CCCCN(C(=O)C1CCCC1)c1c(N)n(Cc2ccccc2)c(=O)[nH]c1=O,0,0,-1,-1,15,4,/,/
O=C(CSC1=NCCS1)N1CCN(c2ccc(Cl)cc2)CC1,0,1,0,73,17,-7,/,/
